Screens deposited in PubChem BioAssay by several laboratories.
This is a sample that favours compounds with a hit; in the whole collection about 2.6% have one here.
LGR2 antag: blocks bursicon-induced cAMP signaling via Drosophila LGR2; HEK293 LGR2, CRE-luciferase, bursicon-stimulated, 4 h; inhibition, % at 9.99 µM; 0.35% of 380,000 active; AID 720647;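 active means drop in luminescence signal, shown as inhibition above about 50% in the replicate tests, limit read from the data, passing the limit was not always enough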;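 further: agonist challenge used bursicon conditioned medium at about half maximal strength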
LMP1 NFkB inh: Epstein-Barr LMP1 NF-kappaB reporter inhibition. inhibition, % at 12.5 µM. LMP1-induced NF-kappaB luciferase reporter cells, luminescence. 0.69% of 350,000 active. AID 504558; in the data active means inhibition above about 41%
TWEAK-Fn14 inh: TWEAK-Fn14 signaling inhibition; AID 1159606; TWEAK-stimulated Fn14 reporter cells, luciferase luminescence, 8 h; 2% of 360,000 active; inhibition, % at 10 µM; in the data active means inhibition above about 50%
HSP90 refold inh: blocks HSP90-mediated luciferase refolding in reticulocyte lysate. Rabbit reticulocyte lysate, luciferase refolding luminescence, 3 h. inhibition, % at 5.6 µM. 0.91% of 290,000 active. AID 1789;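 active means inhibition above the screen-wide mean plus 3 SD, computed separately per campaign, cut at about 16% in these data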;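 further: inhibitors lower the luminescence because luciferase stays unfolded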
TROY NFkB inh: inhibitors of TROY-dependent NF-kB signaling; Q293 LMP1-TROYcd NF-kB luciferase reporter, 4 h; 0.98% of 360,000 active; AID 1347056; inhibition, % at 10 µM;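 active means compounds whose plate-normalised and pattern-corrected inhibition of the luciferase reporter signal at the single screening dose is 50% or more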
aDG glyco act: alpha-DG glycosylation activation. activation, % at 10 µM. 0.22% of 360,000 active. Pro5-aDG cells, alpha-DG glycosylation AlphaScreen (IIH6); 0% Pro5, 100% B10-LARGE cell signal;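 active means activation of at least 8% versus controls, or a plate z-score of at least 8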;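 further: Pro5 are CHO cells carrying HIG-tagged alpha-DG that lacks glycosylation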
Numbers stand for hits; i = inactive; nt = no result shown.

SMILES	LGR2 antag	LMP1 NFkB inh	TWEAK-Fn14 inh	HSP90 refold inh	TROY NFkB inh	aDG glyco act
O=C(O)CSc1ncnc2sc(-c3ccccc3)cc12	i	i	i	i	i	i
CO[C@H]1CN(C)C(=O)c2cc(NC(=O)Nc3cccc(Cl)c3)ccc2OC[C@@H](C)N(C(=O)Nc2c(C)noc2C)C[C@@H]1C	i	nt	nt	nt	nt	nt
COc1ccc2c(c1)c(CC(=O)Nc1nnc(C3CC3)s1)c(C)n2C(=O)c1ccc(Cl)cc1	i	48	58	i	53	i
O=C(O)CCSc1ncnc2sc(-c3ccccc3)cc12	i	i	86	i	63	i
Cc1c(C(=O)NCc2ccc3c(c2)OCO3)oc2ccc(S(=O)(=O)N3CCC(C)CC3)cc12	nt	i	59	i	i	i
CN1C(=O)/C(=C/c2cc(N=Nc3ccccc3)ccc2O)SC1=S	i	i	65	i	54	i
CC(=O)OCC1=C[C@@H]2OC(=O)C3=CO[C@@H](O[C@@H]4O[C@H](CO)[C@@H](O)[C@H](O)[C@H]4O)[C@H]1[C@@H]32	i	i	i	nt	i	i
CCc1cccc(NC(=S)Nc2cccc3ccccc23)c1	i	i	i	i	52	i
COc1ccccc1CNC(=O)C[C@H]1C=C[C@H](NC(=O)CN(C)C)[C@H](CO)O1	i	nt	nt	nt	nt	nt
COC(=O)c1ccc2c(=O)n(CCCCCC(=O)O)c(=S)[nH]c2c1	i	i	54	i	i	i
C[C@@H]1CN([C@@H](C)CO)C(=O)c2cc(-c3cccc(C#N)c3)cnc2O[C@@H]1CN(C)C(=O)c1cnccn1	i	nt	nt	nt	nt	nt
CCn1c2ccccc2c2cc(/C=N/n3c(-c4cc(C)[nH]n4)n[nH]c3=S)ccc21	i	87	i	i	i	i
O=C1c2ccccc2-c2nnc(-c3ccc(F)cc3)cc21	51.5	i	75.5	i	i	i
CS(=O)(=O)c1nc(-c2ccc(Br)cc2)cc(-c2ccccc2)c1C#N	nt	i	i	i	63	i
C[C@H](CO)N1C[C@H](C)[C@H](CN(C)Cc2ccc3c(c2)OCO3)Oc2ccc(NS(=O)(=O)c3ccc(F)cc3)cc2C1=O	i	nt	nt	nt	nt	nt
O=C(Nc1cccc(F)c1)N1CC(=O)N2[C@H](CO)[C@H](c3ccc(C#CCC4CCCC4)cc3)[C@@H]2C1	i	nt	nt	nt	nt	nt
C[C@@H]1CCCCO[C@H](CN(C)S(=O)(=O)c2ccc(F)cc2)[C@@H](C)CN([C@@H](C)CO)C(=O)c2cc(NC(=O)Nc3ccc(C(F)(F)F)cc3)ccc2O1	i	nt	nt	nt	nt	nt
COc1ccc(NC(=O)N2CCC3(CC2)CN(C(=O)C2CCC2)[C@H](CO)c2c3c3ccc(OC)cc3n2C)cc1	i	nt	nt	nt	nt	nt
C/C(=N\NC(=O)c1ccc2c(c1)OCCO2)c1ccccc1	i	i	70	i	i	i
CCN1CC2([N+](=O)[O-])CC=C(OC)C([N+](=O)[O-])(C1)C2 (stereo not drawn)	i	i	73	i	i	i
CCCC#Cc1ccc([C@@H]2[C@@H](C#N)N(C(=O)C3CCC3)[C@@H]2CO)cc1	i	nt	nt	nt	nt	nt
Cc1ccc(C(C(=O)NCc2ccccc2)N(Cc2cccs2)C(=O)c2ccc3c(c2)OCCO3)cc1 (stereo not drawn)	i	i	54	i	i	i
CC1CN(C(=O)COC(=O)c2ccc(O)cc2)CC(C)O1 (stereo not drawn)	i	i	i	i	i	i
O=C1N/C(=C/c2cccn2-c2ccccc2)C(=O)N1Cc1ccc(F)cc1	i	i	i	i	i	i
O=C(c1cccc(F)c1)N1CC(=O)N2[C@H](C1)[C@H](c1ccc(-c3ccccc3F)cc1)[C@@H]2CO	i	nt	nt	nt	nt	nt
SMILES	LGR2 antag	LMP1 NFkB inh	TWEAK-Fn14 inh	HSP90 refold inh	TROY NFkB inh	aDG glyco act
O=C(Nc1cc(Sc2ccccn2)cc([N+](=O)[O-])c1)c1cccc(F)c1	i	i	65	i	i	i
O=C(Nc1ccc(Cl)cc1Cl)NC1CCN(S(=O)(=O)c2ccc(F)cc2)CC1	i	i	i	i	52	i
CC(=O)n1cc(Nc2ccccc2C(=O)O)c2ccccc21	nt	i	i	i	i	i
Cc1cc2ccccn2c1C(=O)c1ccc(N/N=C/c2ccc(C(=O)O)cc2)c([N+](=O)[O-])c1	i	i	i	i	i	i
CCC(C)Nc1nc(CN2CCOCC2)nc2sc3c(c12)CCC3 (stereo not drawn)	nt	i	74.6	i	nt	i
Cc1c(C(=O)NCC2COc3ccccc3O2)oc2ccc(S(=O)(=O)N3CCOCC3)cc12 (stereo not drawn)	nt	i	57	i	i	i
C=C1CC2(CC(c3ccccc3)OC(c3ccccc3)C2)OC1=O (stereo not drawn)	i	i	87	nt	i	i
O=C(Nc1nnc(C23CC4CC(CC(C4)C2)C3)s1)c1ccco1	nt	i	i	i	i	i
COc1cccc(S(=O)(=O)Nc2ccc3c(c2)[C@H]2C[C@@H](CC(=O)NCc4cccc(F)c4)O[C@@H](CO)[C@H]2O3)c1	i	nt	nt	nt	nt	nt
O=C(Nc1nc2ccccc2[nH]1)C1CCCO1 (stereo not drawn)	i	i	i	i	i	i
CO[C@@H]1CN(C)C(=O)c2cc(NC(C)=O)ccc2OC[C@H](C)N(Cc2ccccn2)C[C@@H]1C	i	nt	nt	nt	nt	nt
COc1ccc(Oc2ccc(/C=N/NC(=O)c3cccnc3)cc2[N+](=O)[O-])cc1	nt	i	i	i	i	i
O=C(NCC[C@H]1CC[C@H](NS(=O)(=O)c2ccc(Cl)cc2)[C@@H](CO)O1)Nc1ccc(F)cc1	i	nt	nt	nt	nt	nt
O=C(NCc1ccncc1)c1cccc(S(=O)(=O)NCc2ccccc2)c1	i	i	i	i	i	i
COc1ccc2c3c(n(C)c2c1)[C@@H](CO)N(C(=O)C1CCCC1)CC31CCN(C)CC1	i	nt	nt	nt	nt	nt
COCC(=O)Nc1ccc2c(c1)C(=O)N(C)[C@@H]1CC[C@H](CC(=O)O)O[C@@H]1CO2	i	nt	nt	nt	nt	nt
COc1ccc(NC(=O)Nc2ccc3c(c2)C(=O)N([C@@H](C)CO)C[C@@H](C)[C@@H](CN(C)C(=O)Nc2c(C)noc2C)OCCCC[C@@H](C)O3)cc1	i	nt	nt	nt	nt	nt
O=C1c2cccc3c([N+](=O)[O-])ccc(c23)C(=O)N1Cc1cccnc1	103	i	i	i	64	i
CCN1CCN(Cc2ccc(NC(=O)c3ccc(C)c(NC(=O)c4cc(-c5ccc(Br)cc5)n[nH]4)c3)cc2C(F)(F)F)CC1	i	44.5	i	nt	i	i
CCOC(=O)c1cc(-c2ccccc2)n(CC(=O)Nc2cccc(OC)c2)c1C	i	53	i	i	i	i
O=C(O)/C=C/c1ccc2ccccc2n1	nt	76	i	i	i	i
CCOc1cc(/C=N/NC(=O)c2cc(-c3cccc(OC)c3)nc3ccccc23)ccc1O	i	nt	78	nt	58	i
CC(=O)Nc1ccccc1C(=O)C(=O)Nc1cccc(C(=O)N2CC(C)CC(C)C2)c1 (stereo not drawn)	i	i	77.6	i	i	i
C=CCN1C(=O)/C(=C\c2ccc(Cl)cc2)N=C1SCC(=O)NCCC	i	i	i	i	i	i
O=C(c1cccnc1)N1C[C@H]2[C@@H](c3ccccc31)[C@@H](CO)N2C(=O)C1CCOCC1	i	nt	nt	nt	nt	nt
